# Hits are enriched below; roughly 1.8% of the tested compounds scored in any of these assays.
# TrxR1 substrate: qHTS Assay for Substrates of Mammalian Selenoprotein Thioredoxin Reductase 1 (TrxR1): qHTS; purified TrxR1 substrate turnover, NADPH consumption readout; Potency, µM (doses to about 114 µM), without a hit: top-dose activity change, negative = substrate turnover; Thioredoxin reductase 1, cytoplasmic (Rattus norvegicus), O89049; 390,000 compounds, 0.01% hits; note: % is set by controls: 0 for no effect and ±100 for the full control effect; nearly all actives have a fitted effect of over 50% in size
#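 Rat TrxR1, dispensed at 90 nM, was prereduced with 400 uM NADPH (final) for 5 min at ~22 deg C, then incubated with compound 15 min before 400 uM selenite. A first-read NADPH fluorescence drop versus no-compound background flagged substrates.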
# Vif-A3F inh: qHTS for Inhibitors of Vif-A3F Interactions: qHTS; 390,000 compounds, 0.2% hits; Potency, µM (series often up to 46.1 µM), without a hit: at the highest dose activity, negative = active; HeLa A3F-eYFP + Vif (tagged APOBEC3F with the HIV-1 protein that degrades it), YFP fluorescence increase; note: % of control where 0% means no effect; nearly all actives have a fitted effect of over 65% in size
#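 HeLa cells stably expressing Vif plus C-terminally eYFP-tagged A3F were seeded, incubated overnight at 37 deg C, dosed with compound, incubated overnight again at 37 deg C. Yellow fluorescence (Ex 488/Em 500-530) reported blocked Vif-mediated A3F-eYFP degradation.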
# Vif-A3G inh: qHTS for Inhibitors of Vif-A3G Interactions: qHTS | AID 602310, 2012 | 410,000 compounds, 0.076% hits | DNA dC->dU-editing enzyme APOBEC-3G (Homo sapiens), Q9HC16 | HeLa A3G-eYFP + Vif (tagged APOBEC3G with the HIV-1 protein that degrades it), YFP fluorescence, overnight | Potency, µM (series often up to 46.1 µM), without a hit: at the highest dose activity, negative = active, actives largely listed as inhibitors; note: % is set by controls: 0 for no effect and ±100 for the full control effect; nearly all actives have a fitted effect of over 60% in size
# Target sequence (Q9HC16 whole entry, looked up): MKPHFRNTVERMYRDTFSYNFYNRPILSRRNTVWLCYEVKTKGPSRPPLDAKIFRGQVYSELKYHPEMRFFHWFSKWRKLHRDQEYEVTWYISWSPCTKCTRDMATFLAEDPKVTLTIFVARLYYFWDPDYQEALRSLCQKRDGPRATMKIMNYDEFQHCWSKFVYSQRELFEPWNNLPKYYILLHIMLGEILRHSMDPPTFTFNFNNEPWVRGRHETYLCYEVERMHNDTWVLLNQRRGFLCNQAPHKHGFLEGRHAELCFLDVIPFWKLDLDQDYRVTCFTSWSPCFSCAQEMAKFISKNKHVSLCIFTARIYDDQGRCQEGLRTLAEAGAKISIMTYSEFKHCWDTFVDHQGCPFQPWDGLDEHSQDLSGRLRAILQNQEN
#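 Read-out is eYFP fluorescence (Ex 488/Em 500-530) from Vif-expressing HeLa A3G-eYFP cells; more signal means A3G escaped Vif-mediated degradation. Cells plated overnight, compound pinned in, incubated overnight at 37 deg C.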
# VDR inhibitor: Inhibitors of the vitamin D receptor (VDR): qHTS; Potency, µM, for inactives: max response, negative = inhibition, hits mostly inhibitors; Vitamin D3 receptor (Homo sapiens), P11473; 400,000 compounds, 0.93% hits; VDR-SRC2-3 peptide fluorescence polarization, 2 h; note: % is set by controls: 0 for no effect and ±100 for the full control effect
#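 After 23 nl compound addition and a short centrifugation, plates sat for 2 hours at ambient temperature; polarization of fluorescence then indicated loss of VDR binding to peptide SRC2-3.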
# TrxR1 inh: qHTS Assay for Inhibitors of Mammalian Selenoprotein Thioredoxin Reductase 1 (TrxR1): qHTS; 390,000 compounds, 1% hits; Thioredoxin reductase 1, cytoplasmic (Rattus norvegicus), O89049; AID 588453, 2011; Potency, µM (doses to about 114 µM), without a hit: top-dose activity change, negative = inhibition, actives largely listed as inhibitors; recombinant rTrxR1, NADPH fluorescence consumption, selenite substrate; note: % is set by controls: 0 for no effect and ±100 for the full control effect; nearly all actives have a fitted effect of over 65% in size
#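 Rat TrxR1 (90 nM in the dispensed reagent) was pre-reduced with 400 uM NADPH for 5 min at room temperature, then incubated with compound for 15 min. After 400 uM selenite was added, NADPH fluorescence (Ex 340/Em 450 nm) was followed for 8 min.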
# Active calls of the source: *; i = inactive; ? = inconclusive; · = no result given; [ ] = another dose, or the depositor's remark. Calls come from the whole dose curve; as a rule, active = well fitted curve in the direction sought with a large enough effect; inconclusive = small, poorly fitted or top-dose-only effect, or another doubt; inactive = no such curve, though single readings can be large; an effect the other way counts as inactive or inconclusive. Potency is the fitted concentration of half-maximal effect.
SMILES,TrxR1 substrate,Vif-A3F inh,Vif-A3G inh,VDR inhibitor,TrxR1 inh
CC1=CC(=O)C2=C(C)CC[C@H]3[C@H](C)C(=O)O[C@@H]3C12 (some centres undefined),·,·,·,4%,·
Cc1ccccc1N1C(=O)Cc2ccccc2C1=O,5%,-6%,3%,-10%,?
CCOC(=O)C1=C(C)Nc2nc(=S)[nH]n2C1c1ccc(Cl)cc1 (centres undefined),5%[57.1 µM],-2%,-3%,79µM*,?
C[C@H](NC(=O)[C@@H]1CSC2c3ccccc3C(=O)N21)C(=O)NC1CCCC1 (some centres undefined),3%,-7%,5µM*,-12%,15%
CC1CC(C)(C)Nc2ccc(OC(=O)c3ccco3)cc21 (centres undefined),-10%,32µM*,22µM*,9%,-8%
O=C(Nc1ccccc1)C(Cc1ccccc1)N1Cc2ccccc2C1=O (centres undefined),-7%,7%,1%,10%,7%
Cn1c(=O)c2sccc2n2c(CCCC(=O)Nc3ccc(Oc4ccc(Cl)cc4)cc3)nnc12,6%,-4%,-3%,4%,15%
CCCCOc1ccc(C(=O)CCN2CCCCC2)cc1,12%,4%,-12%,4.5µM*,3.2µM*
CC(C)C1OC2(C)OC(=N)C1(C#N)C(C#N)(C#N)C2c1ccccc1 (centres undefined),60%[57.1 µM],?,4%,7%,1%[57.1 µM]
O[C@@](CCN1CCCC1)(c1ccccc1)C1CCCCC1,·,·,·,-4%,·
CN(C)CCC(=O)c1cccc(Br)c1,0%,-5%,-28%,?,0.32µM*
Cc1oc2c(c(=O)c1C)C(=O)CC(c1ccccc1)C2 (centres undefined),-7%,2%,0%,-11%,-10%
Oc1ccc(Cl)cc1C1C=C(c2ccc3c(c2)OCO3)NC(c2cc(Br)ccc2F)N1 (centres undefined),-1%[0.457 µM],·,-19%,?,?
CCOC(=O)c1c(S(=O)(=O)NCC(=O)Nc2cccc(SC)c2)c(C)n(C)c1C,2%[57.1 µM],2%,-5%,1%,7%[57.1 µM]
O=C1/C(=C/c2ccncc2)SC(=S)N1N1CCOCC1,-2%,-6%,-8%,-21%,22µM*
COc1ccc(C2=CC3=C(Br)C(=O)C(C)(OC(=O)CCc4ccccc4)C(=O)C3=CO2)cc1 (centres undefined),·,·,·,-1%,·
Cc1cccc2[nH]cc(/C=C3/C=Nc4ccccc43)c12,-1%,·,?,·,-2%
CCCOC(=O)c1ccc(NC(=O)C2C3C=CC(O3)C2C(=O)O)cc1 (centres undefined),1%,-4%,0%,-10%,40µM*
COc1cc(OC)cc(-n2nnnc2SCC(=O)N2CCCC2)c1,5%[57.1 µM],-5%,-4%,3%,10%
Cc1ccc(NC(=O)N2CC=C(c3c[nH]c4ccccc34)CC2)cc1Cl,-1%[57.1 µM],?,?,18%,5%[57.1 µM]
Cc1ccc(-c2nnn3c2nc(NCC(C)c2ccccc2)c2ccccc23)cc1 (centres undefined),88%,-2%,-6%,-2%,114%
O=C(/C=C/c1ccco1)N(Cc1ccc(F)cc1)C1CCS(=O)(=O)C1 (centres undefined),-6%,12%,-1%,-10%,45µM*
Cc1ccc(CN(C)C(=O)c2cc(COc3cccc(C(F)(F)F)c3)on2)o1,2%,-15%,1%,89µM*,?
O=C(O)CCc1c2ccc(=O)c(O)c-2oc2c(O)c(O)ccc12,-5%,·,1%,·,56µM*
C#CCN1C(=O)C(O)(CC(=O)/C=C/C=C/c2ccccc2)c2ccccc21 (centres undefined),-6%,-6%,-11%,-3%,28µM*
SMILES,TrxR1 substrate,Vif-A3F inh,Vif-A3G inh,VDR inhibitor,TrxR1 inh
Cc1noc(C)c1-c1cncnc1N1CCN(C)CC1,·,·,·,32µM*,·
CCCC(=O)NC1CC(=O)N(c2ccc3c(c2)OCCO3)C1 (centres undefined),-1%[57.1 µM],-3%,-1%,11%,18%[57.1 µM]
O=C(CC(Nc1ccc(F)cc1)C(=O)O)c1ccccc1 (centres undefined),-1%,-4%,-15%,?,14µM*
COc1cccc(C(=O)NC(=S)Nc2ccc(N(C)C)cc2)c1,-15%,-1%,-1%,-10%,20µM*
CCCCCCCCNS(=O)(=O)CCNC1CC1,-5%,7%,1%,-9%,45µM*
O=C(NCc1ccccc1)c1ccc2nc(-c3ccco3)c(-c3ccco3)nc2c1,-5%,-7%,4%,40µM*,?
O=C(COc1ccccc1C(=O)Nc1ccccc1)Nc1ccc(-c2ccccc2)cc1,9%,·,-8%,·,20%
CN(C)c1ccc(-c2ccc3ncnc(-n4ccnc4)c3c2)cc1,·,·,·,16µM*,·
CN(C)c1ccc(/C=C/c2c(F)cnc3ccccc23)cc1,-1%,·,?,·,3%
Cc1ccccc1C(=O)NNC(=O)/C=C\C(=O)O,0%,-3%,-3%,-20%,7.1µM*
O=C1NCCCC2c3c(cc(Br)c(O)c3Br)OC12N1CCOCC1 (centres undefined),-6%,1%,0%,-2%,16µM*
COc1ccc(C(=O)Cn2c(C)nc([N+](=O)[O-])c2Br)cc1,14%[57.1 µM],4%,-25%,?,18µM*
O=C(N/N=C/C=C/c1ccco1)C(O)c1ccccc1 (centres undefined),-3%,3%,1%,?,13µM*
NC(=O)C1CCN(c2cc(Cl)nc(N)n2)CC1,13%,2%,-6%,79µM*,28%[57.1 µM]
CN=C1N[C@H](c2ccccc2)N(c2ccccc2)S1,2%,·,1%,25µM*,?
CCc1nnc(NC(=O)c2nc(S(C)(=O)=O)ncc2Cl)s1,0%,-1%,-18%,-15%,?
Cc1cc(C(F)(F)F)c2c(N)c(C(=O)Nc3cc(C)on3)sc2n1,-7%,11µM*,-16%,13%,-10%
CCCCc1cc(=O)oc2c(CN3CCCC3)c(O)c(Cl)cc12,i,-4%,0%,?,?
O=S(=O)(CS(=O)(=O)c1ccccc1)c1ccccc1,-10%,-12%,4%,-8%,11µM*
O=C1c2ccccc2-c2onc3c(N4CCN(C5CCCCC5)CC4)cc(NCCO)c1c23,0%,?,?,-14%,8%
